Test results reported in PubChem BioAssay AID1159580 (chemical genetic matrix, 2015).
Out of some 5,500 compounds screened, about 2,000 (36%) were called active. About 18% were inconclusive and are not listed. No stated cut-off is given here; in the data, active means normalized growth mostly below about 0.91 (no sharp cut-off); inconclusive means no clear call, values can overlap the other calls; inactive means mostly above about 0.92. This is one part of the list.

Experiment: chemical genetic growth profiling, strain panel (AID 1159580);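 further: tested at 20 µM; growth read once vehicle control cultures reached saturation at 30 °C; 1 = growth at the plate median or of vehicle wells; lower values mean less growth of the strain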
Settings: S. cerevisiae deletion strains, growth OD
[1] = locus YGR078C, strain PAC10, active compounds read low
[2] = locus YJR075W, strain HOC1, active compounds read low
[3] = locus YMR263W, strain SAP30, active compounds read low
[4] = locus YNL128W, strain TEP1, active compounds read low
[5] = locus YNL153C, strain GIM3, active compounds read low
[6] = locus YNL322C, strain KRE1, active compounds read low
[7] = locus YPL055C, strain LGE1, active compounds read low
[8] = locus YPL241C, strain CIN2, active compounds read low
[9] = locus YAL013W, strain DEP1, active compounds read low
[10] = locus YBR229C, strain ROT2, active compounds read low
[11] = locus YDL101C, strain DUN1, active compounds read low
[12] = locus YDL134C, strain PPH21, active compounds read low
[13] = locus YEL061C, strain CIN8, active compounds read low
[14] = locus YHR030C, strain SLT2, active compounds read low
[15] = locus YJR043C, strain POL32, active compounds read low
[16] = locus YKL190W, strain CNB1, active compounds read low
[17] = locus YLR039C, strain RIC1, active compounds read low
[18] = locus YLR262C, strain YPT6, active compounds read low
[19] = locus YMR307W, strain GAS1, active compounds read low

Measured: normalized growth

Cn1cc(C(F)(F)F)nc1-c1ccc(OCC(O)CNCCOc2ccc(O)c(C(N)=O)c2)cc1 (stereo not given)
inactive: locus YAL040C, strain CLN3, active compounds read low 0.996 | locus YCL061C, strain MRC1 (second series), active compounds read low 1 | locus YDR363W, strain ESC2, active compounds read low 1.01 | locus YER002W, strain NOP16, active compounds read low 1.04 | [1] 1.01 | [2] 1 | [3] 1.01 | [4] 1.02 | [5] 1.01 | locus YNL175C, strain NOP13, active compounds read low 1.05 | locus YNL197C, strain WHI3, active compounds read low 1.03 | locus YNL224C, strain SQS1, active compounds read low 1.04 | [6] 1.03 | locus YOR083W, strain WHI5 (second series), active compounds read low 0.987 | [7] 1.01 | [8] 1

CC(C)(C)c1ccc(CSc2nc(N)cc(=O)[nH]2)cc1
inactive: [9] 0.993 | [10] 1.02 | locus YCL061C, strain MRC1, active compounds read low 0.998 | [11] 0.981 | [12] 1.01 | locus YDR150W, strain NUM1, active compounds read low 0.949 | [13] 0.995 | [1] 1 | locus YGR229C, strain SMI1, active compounds read low 1.01 | [14] 0.988 | locus YHR087W, strain rtc3, active compounds read low 0.993 | locus YJL187C, strain SWE1, active compounds read low 0.985 | [15] 1.01 | [2] 1.01 | [16] 1.02 | [17] 1.02 | locus YLR058C, strain SHM2 (second series), active compounds read low 1.01 | locus YLR085C, strain ARP6, active compounds read low 0.898 | [18] 1.09 | locus YML094W, strain GIM5, active compounds read low 0.975 | locus YMR219W, strain ESC1, active compounds read low 1 | [3] 1.01 | [19] 0.855 | [4] 1.01 | [5] 1.01 | locus YNL298W, strain CLA4 (second series), active compounds read low 1.01 | [6] 1 | locus YNR030W, strain Alg12, active compounds read low 1.01 | [7] 0.862 | [8] 0.972 | locus YPR135W, strain CTF4, active compounds read low 0.949

CC(=O)Oc1cccc(C(=O)O)c1OC(C)=O
inactive: [9] 1.01 | locus YBR021W, strain FUR4, active compounds read low 0.987 | [10] 1 | locus YCL029C, strain bik1, active compounds read low 1 | locus YDL035C, strain GPR1, active compounds read low 1.03 | locus YDL074C, strain BRE1, active compounds read low 1.01 | [11] 1.01 | [12] 1.01 | locus YDL185W, strain tfp1, active compounds read low 1.02 | locus YDL192W, strain arf1, active compounds read low 1.02 | locus YDR101C, strain arx1, active compounds read low 0.985 | locus YDR162C, strain NBP2, active compounds read low 1.02 | locus YDR318W, strain mcm21, active compounds read low 1.01 | locus YDR388W, active compounds read low 1.01 | locus YDR502C, strain sam2, active compounds read low 1 | [13] 1.01 | locus YER110C, active compounds read low 1.02 | locus YER155C, strain BEM2, active compounds read low 1 | locus YER167W, strain BCK2, active compounds read low 1.01 | locus YGL078C, strain dbp3, active compounds read low 1.01 | locus YGL086W, strain mad1, active compounds read low 0.997 | locus YGL248W, strain PDE1, active compounds read low 1.01 | [1] 1.01 | locus YGR135W, strain pre9, active compounds read low 1.04 | locus YGR252W, strain gcn5, active compounds read low 1 | [14] 1.01 | locus YHR079C, strain IRE1 (second series), active compounds read low 1.01 | locus YHR094C, strain hxt1, active compounds read low 1.01 | locus YHR129C, strain ARP1, active compounds read low 1.01 | locus YHR200W, strain rpn10, active compounds read low 1.02 | locus YIL066C, strain RNR3, active compounds read low 1.01 | locus YIL073C, strain SPO22, active compounds read low 1.05 | locus YIL125W, strain kgd1, active compounds read low 1.01 | locus YIR030C, strain dcg1, active compounds read low 1.01 | locus YJL095W, strain BCK1, active compounds read low 1.01 | locus YJL134W, strain LCB3, active compounds read low 1 | locus YJL168C, strain set2, active compounds read low 1.02 | locus YJL187C, strain SWE1 (second series), active compounds read low 1.01 | [15] 1.01 | [2] 1.03 | locus YKL009W, strain mrt4, active compounds read low 1.03 | locus YKL068W, active compounds read low 1.01 | locus YKL085W, strain MDH1 (second series), active compounds read low 1.07 | locus YKL085W, strain MDH1, active compounds read low 1.07 | [16] 1.01 | locus YKR001C, strain vps1, active compounds read low 1.01 | [17] 1.02 | locus YLR058C, strain SHM2, active compounds read low 1.01 | locus YLR102C, strain apc9, active compounds read low 1.01 | [18] 1.02 | locus YLR268W, strain sec22, active compounds read low 1 | locus YLR330W, strain CHS5, active compounds read low 1.01 | locus YLR342W, strain FKS1 (second series), active compounds read low 1.04 | locus YLR371W, strain rom2, active compounds read low 1 | locus YLR418C, strain cdc73, active compounds read low 1.01 | locus YML016C, strain PPZ1, active compounds read low 1.01 | locus YML032C, strain rad52, active compounds read low 1.02 | locus YML124C, strain tub3, active compounds read low 1.02 | locus YMR078C, strain ctf18, active compounds read low 1.02 | locus YMR223W, strain ubp8, active compounds read low 1.04 | [19] 1.07 | locus YNL067W, strain RPL9B, active compounds read low 1.01 | [5] 0.997 | locus YNL233W, strain BNI4, active compounds read low 1 | locus YNL250W, strain rad50, active compounds read low 1.04 | locus YNL271C, strain bni1, active compounds read low 1.01 | locus YNL298W, strain CLA4, active compounds read low 1.02 | locus YNL307C, strain MCK1, active compounds read low 1.02 | [6] 1.01 | locus YNR052C, strain pop2, active compounds read low 1.01 | locus YOL006C, strain TOP1, active compounds read low 1.06 | locus YOL147C, strain pex11, active compounds read low 1.01 | locus YOR061W, strain CKA2, active compounds read low 1.01 | locus YOR069W, strain VPS5, active compounds read low 1.01 | locus YOR136W, strain idh2, active compounds read low 1.01 | locus YOR144C, strain elg1, active compounds read low 1.01 | locus YOR184W, strain ser1, active compounds read low 1.02 | locus YOR316C, strain cot1, active compounds read low 1.01 | locus YPR119W, strain clb2, active compounds read low 1.01 | locus YPR141C, strain kar3, active compounds read low 1 | locus YPR163C, strain tif3, active compounds read low 1.01 | locus YPR167C, strain met16, active compounds read low 1.01 | strain wtn01, active compounds read low 1.01
